# Assay results taken from the supplement of paper PMC10849652.
# About 8,800 targets were measured; listed, in parts, are those with a hit and a random draw of the rest. About 0.5% of all pairs of compound and target were hits. A number with no mark means an inactive call.
# Tests used:
# Assay in all cases: log2 fold change, soluble protein after heating vs DMSO (PISA); higher = thermal stabilisation; K562 lysate, 10 uM; active = over 0.2 and 3.5 SD of the protein, either way, in both replicates (recomputed)
# vemurafenib = compound: CCCS(=O)(=O)Nc1ccc(F)c(C(=O)c2c[nH]c3ncc(-c4ccc(Cl)cc4)cc23)c1F [vemurafenib]
# Method in brief: (§1)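 Quantification was by TMTpro 16plex LC-MS/MS with equalised channel sums, applied to the supernatant after 21,000xg for 90 min. Samples were crude K562 extract at 1 mg/mL protein in PBS pH 7.4 with 1 mM MgCl2, treated with 10 μM compound for 30 min, heated for 3 min across 48°C-58°C, pooled and brought to 0.5% NP-40 at 4°C. Values are log-two fold changes in thermal stability relative to solvent controls, from duplicates.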
# [1] = compound: CCCS(=O)(=O)Nc1ccc(F)c(C(=O)c2c[nH]c3ncc(Cl)cc23)c1F
# Method in brief: as §1
# barasertib = compound: CCN(CCCOc1ccc2c(Nc3cc(CC(=O)Nc4cccc(F)c4)[nH]n3)ncnc2c1)CCOP(=O)(O)O [barasertib]
# Method in brief: as §1
# [2] = compound: CC[C@@H]1C(=O)N(C)c2cnc(Nc3ccc(C(=O)NC4CCN(C)CC4)cc3OC)nc2N1C1CCCC1
# Method in brief: as §1
# volasertib = compound: CC[C@@H]1C(=O)N(C)c2cnc(Nc3ccc(C(=O)N[C@H]4CC[C@H](N5CCN(CC6CC6)CC5)CC4)cc3OC)nc2N1C(C)C [volasertib]
# Method in brief: as §1
# [3] = compound: CCn1c(C(=O)N(C2CC2)C2CC2)cc2c3c(ncn3C)c(Nc3cc(C)n(C)n3)nc21
# Method in brief: as §1
# [4] = compound: CCn1cc(-c2ccnc3[nH]c(-c4cccc(CN(C)C)c4)cc23)c(-c2ccc(NC(=O)N(C)C)cc2)n1
# Method in brief: as §1
# [5] = compound: CN1CCC(CNc2ccc3ncc(-c4cccc(OC(F)(F)F)c4)n3n2)CC1
# Method in brief: as §1
# saracatinib = compound: CN1CCN(CCOc2cc(OC3CCOCC3)c3c(Nc4c(Cl)ccc5c4OCO5)ncnc3c2)CC1 [saracatinib]
# Method in brief: as §1
# sotrastaurin = compound: CN1CCN(c2nc(C3=C(c4c[nH]c5ccccc45)C(=O)NC3=O)c3ccccc3n2)CC1 [sotrastaurin]
# Method in brief: as §1
# Chain of UniProt Q99541 (Q99541 whole entry, looked up): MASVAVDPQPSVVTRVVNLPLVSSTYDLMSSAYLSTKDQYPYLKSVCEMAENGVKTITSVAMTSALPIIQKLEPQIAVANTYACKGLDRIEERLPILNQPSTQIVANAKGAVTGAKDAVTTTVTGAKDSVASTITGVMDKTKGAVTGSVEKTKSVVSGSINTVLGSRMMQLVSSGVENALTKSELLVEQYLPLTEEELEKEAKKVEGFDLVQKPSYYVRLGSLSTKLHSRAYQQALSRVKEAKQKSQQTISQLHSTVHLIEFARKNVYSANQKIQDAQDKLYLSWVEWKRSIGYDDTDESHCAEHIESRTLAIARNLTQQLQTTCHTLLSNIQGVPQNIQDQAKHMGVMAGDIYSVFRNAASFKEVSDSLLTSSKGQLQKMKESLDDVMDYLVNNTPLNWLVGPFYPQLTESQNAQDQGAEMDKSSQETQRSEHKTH
# Chain of UniProt Q16877 (Q16877 whole entry, looked up): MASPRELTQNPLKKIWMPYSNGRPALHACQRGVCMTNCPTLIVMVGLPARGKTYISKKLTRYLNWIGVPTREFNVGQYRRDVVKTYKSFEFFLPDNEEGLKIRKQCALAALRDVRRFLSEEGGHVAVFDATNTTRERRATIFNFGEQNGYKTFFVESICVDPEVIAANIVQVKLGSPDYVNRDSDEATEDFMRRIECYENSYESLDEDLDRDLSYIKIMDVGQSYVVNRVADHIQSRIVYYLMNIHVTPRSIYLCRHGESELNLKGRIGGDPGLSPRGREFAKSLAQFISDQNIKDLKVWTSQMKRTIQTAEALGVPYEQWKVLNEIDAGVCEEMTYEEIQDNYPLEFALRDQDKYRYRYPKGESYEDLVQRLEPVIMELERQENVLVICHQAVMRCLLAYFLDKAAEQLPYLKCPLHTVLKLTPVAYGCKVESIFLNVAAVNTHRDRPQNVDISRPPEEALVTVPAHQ
# Chain of UniProt Q9H4Z3 (Q9H4Z3 whole entry, looked up): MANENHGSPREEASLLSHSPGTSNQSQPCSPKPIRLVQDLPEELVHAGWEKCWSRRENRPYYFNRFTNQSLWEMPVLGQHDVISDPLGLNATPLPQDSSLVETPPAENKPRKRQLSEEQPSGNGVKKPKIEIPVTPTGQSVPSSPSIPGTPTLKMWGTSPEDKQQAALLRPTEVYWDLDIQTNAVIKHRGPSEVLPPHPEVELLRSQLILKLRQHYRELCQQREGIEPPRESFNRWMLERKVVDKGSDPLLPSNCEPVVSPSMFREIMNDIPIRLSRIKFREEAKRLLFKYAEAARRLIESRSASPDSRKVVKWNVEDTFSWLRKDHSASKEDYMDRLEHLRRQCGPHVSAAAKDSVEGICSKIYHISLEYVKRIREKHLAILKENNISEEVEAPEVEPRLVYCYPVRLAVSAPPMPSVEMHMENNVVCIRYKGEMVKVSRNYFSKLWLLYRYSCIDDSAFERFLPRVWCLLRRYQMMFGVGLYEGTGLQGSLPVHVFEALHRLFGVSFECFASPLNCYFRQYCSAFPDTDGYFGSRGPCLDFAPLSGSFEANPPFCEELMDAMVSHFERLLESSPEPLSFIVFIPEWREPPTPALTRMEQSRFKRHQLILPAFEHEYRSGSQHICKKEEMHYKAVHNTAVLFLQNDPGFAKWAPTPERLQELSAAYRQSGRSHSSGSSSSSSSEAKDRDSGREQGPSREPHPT
# Chain of UniProt Q96I23 (Q96I23 whole entry, looked up): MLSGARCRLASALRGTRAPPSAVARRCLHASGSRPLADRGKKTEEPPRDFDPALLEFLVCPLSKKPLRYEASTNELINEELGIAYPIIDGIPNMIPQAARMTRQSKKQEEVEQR
# Chain of UniProt Q12972 (Q12972 whole entry, looked up): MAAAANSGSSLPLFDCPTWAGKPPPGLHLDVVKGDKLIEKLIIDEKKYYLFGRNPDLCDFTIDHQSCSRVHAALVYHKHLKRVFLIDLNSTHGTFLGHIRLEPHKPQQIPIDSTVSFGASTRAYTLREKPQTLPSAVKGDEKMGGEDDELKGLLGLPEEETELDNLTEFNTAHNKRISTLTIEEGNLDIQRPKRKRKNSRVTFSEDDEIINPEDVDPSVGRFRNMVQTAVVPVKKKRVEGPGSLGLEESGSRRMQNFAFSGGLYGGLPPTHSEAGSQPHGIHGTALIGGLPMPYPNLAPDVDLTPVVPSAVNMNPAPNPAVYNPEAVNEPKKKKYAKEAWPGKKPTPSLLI
# Chain of UniProt Q9NVU0 (Q9NVU0 whole entry, looked up): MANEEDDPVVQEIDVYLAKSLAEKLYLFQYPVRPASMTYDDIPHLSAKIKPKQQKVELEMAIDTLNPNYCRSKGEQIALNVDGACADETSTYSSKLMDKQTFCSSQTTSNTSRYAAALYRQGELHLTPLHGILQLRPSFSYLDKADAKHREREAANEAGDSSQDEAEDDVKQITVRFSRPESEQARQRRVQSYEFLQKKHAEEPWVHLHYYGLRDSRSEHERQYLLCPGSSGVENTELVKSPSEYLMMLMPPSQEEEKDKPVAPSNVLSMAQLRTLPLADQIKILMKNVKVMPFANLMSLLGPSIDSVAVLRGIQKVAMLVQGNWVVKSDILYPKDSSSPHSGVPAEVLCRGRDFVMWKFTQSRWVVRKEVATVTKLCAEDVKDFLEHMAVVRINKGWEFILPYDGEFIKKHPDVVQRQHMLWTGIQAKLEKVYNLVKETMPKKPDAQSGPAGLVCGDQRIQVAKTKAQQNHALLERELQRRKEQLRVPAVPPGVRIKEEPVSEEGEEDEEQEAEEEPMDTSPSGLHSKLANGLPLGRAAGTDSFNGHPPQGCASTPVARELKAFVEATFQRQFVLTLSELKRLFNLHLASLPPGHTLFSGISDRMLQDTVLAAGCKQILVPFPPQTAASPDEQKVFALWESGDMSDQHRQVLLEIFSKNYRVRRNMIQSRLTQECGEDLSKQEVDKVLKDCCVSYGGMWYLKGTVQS
# Chain of UniProt Q13362 (Q13362 whole entry, looked up): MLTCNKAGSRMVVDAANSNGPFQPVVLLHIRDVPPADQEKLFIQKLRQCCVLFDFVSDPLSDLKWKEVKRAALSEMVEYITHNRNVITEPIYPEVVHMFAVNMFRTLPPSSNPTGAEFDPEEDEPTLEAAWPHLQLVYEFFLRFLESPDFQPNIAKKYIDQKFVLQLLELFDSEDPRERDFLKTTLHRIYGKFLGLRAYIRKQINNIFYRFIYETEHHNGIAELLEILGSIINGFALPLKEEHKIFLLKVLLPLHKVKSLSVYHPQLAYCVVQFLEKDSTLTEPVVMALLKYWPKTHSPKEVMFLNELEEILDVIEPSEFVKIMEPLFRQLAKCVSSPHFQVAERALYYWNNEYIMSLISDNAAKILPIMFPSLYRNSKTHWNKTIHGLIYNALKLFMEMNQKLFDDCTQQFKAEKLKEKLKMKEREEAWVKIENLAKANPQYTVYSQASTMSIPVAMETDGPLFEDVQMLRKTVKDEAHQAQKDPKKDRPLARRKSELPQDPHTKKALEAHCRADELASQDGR
# Chain of UniProt O00764 (O00764 whole entry, looked up): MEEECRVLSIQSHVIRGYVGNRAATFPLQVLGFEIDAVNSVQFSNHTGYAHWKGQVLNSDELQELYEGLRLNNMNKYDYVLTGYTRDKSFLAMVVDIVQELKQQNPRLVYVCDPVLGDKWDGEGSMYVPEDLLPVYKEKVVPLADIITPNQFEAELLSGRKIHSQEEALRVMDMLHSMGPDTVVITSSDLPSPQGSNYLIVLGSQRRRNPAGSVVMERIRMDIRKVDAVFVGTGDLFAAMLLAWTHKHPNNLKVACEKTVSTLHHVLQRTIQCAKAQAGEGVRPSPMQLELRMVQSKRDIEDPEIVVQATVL
# Chain of UniProt Q86UU1 (Q86UU1 whole entry, looked up): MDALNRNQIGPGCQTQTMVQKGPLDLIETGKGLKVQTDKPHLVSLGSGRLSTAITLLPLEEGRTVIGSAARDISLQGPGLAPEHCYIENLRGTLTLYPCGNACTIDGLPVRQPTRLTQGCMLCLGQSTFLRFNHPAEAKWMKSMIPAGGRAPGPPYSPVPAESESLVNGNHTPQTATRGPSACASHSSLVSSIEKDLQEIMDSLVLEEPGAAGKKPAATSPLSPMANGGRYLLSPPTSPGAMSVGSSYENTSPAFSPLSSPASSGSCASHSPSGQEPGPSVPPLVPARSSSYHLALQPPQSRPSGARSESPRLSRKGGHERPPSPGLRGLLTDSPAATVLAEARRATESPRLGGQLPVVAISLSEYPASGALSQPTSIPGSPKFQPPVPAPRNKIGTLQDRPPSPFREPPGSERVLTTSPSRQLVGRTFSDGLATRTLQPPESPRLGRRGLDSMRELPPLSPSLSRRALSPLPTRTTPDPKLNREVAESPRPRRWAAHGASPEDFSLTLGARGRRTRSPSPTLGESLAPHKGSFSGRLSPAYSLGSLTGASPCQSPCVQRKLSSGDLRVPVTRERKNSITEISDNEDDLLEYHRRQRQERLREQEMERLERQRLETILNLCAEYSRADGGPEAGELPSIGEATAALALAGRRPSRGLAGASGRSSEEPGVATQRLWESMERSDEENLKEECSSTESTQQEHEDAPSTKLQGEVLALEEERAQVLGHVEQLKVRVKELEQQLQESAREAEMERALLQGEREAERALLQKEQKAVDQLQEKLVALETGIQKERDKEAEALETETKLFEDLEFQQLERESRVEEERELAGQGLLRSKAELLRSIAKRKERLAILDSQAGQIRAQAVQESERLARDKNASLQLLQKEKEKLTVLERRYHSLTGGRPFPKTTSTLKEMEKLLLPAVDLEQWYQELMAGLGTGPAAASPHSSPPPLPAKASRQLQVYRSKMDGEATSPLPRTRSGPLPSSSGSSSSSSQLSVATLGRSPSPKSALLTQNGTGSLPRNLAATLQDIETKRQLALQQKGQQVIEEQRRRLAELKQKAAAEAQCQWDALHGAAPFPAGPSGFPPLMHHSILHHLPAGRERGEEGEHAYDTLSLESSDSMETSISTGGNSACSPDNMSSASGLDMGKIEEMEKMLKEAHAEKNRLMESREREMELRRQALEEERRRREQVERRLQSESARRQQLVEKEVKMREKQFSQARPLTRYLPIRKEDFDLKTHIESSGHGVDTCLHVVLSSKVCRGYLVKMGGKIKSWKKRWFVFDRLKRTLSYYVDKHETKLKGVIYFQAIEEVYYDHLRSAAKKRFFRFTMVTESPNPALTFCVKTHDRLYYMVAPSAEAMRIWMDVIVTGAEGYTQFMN
Target,log2 fold change (vemurafenib),log2 fold change [1],log2 fold change (barasertib),log2 fold change [2],log2 fold change (volasertib),log2 fold change [3],log2 fold change [4],log2 fold change [5],log2 fold change (saracatinib),log2 fold change (sotrastaurin)
PPM1H (UniProt Q9ULR3),0.066,-0.001,0,0.103,0.025,0,-0.079,0.041,-0.062,0.022
PI4K2B (UniProt Q8TCG2),-0.003,-0.006,0.023,0.07,-0.032,-0.062,0.081,0.121,-0.009,0.132
PPP2R3C (UniProt Q969Q6),-0.081,-0.094,0.094,-0.244,0,0.071,-0.392 (active),0.115,0.04,–
PUM1 isoform 3 (UniProt Q14671),-0.07,0.013,0.068,0.031,-0.063,0.03,0.045,-0.084,0.039,0.016
PDXK (UniProt O00764),0.005,-0.001,-0.014,0.329 (active),0.025,-0.004,-0.134,0.156,-0.023,-0.016
PRKCA (UniProt P17252),0.019,-0.016,0.051,-0.186,-0.054,0.004,0.101,-0.207,-0.046,0.924 (active)
PKN1 isoform 2 (UniProt Q16512),0.013,0.049,-0.006,0.013,-0.009,0.024,-0.055,-0.483 (active),0.002,-0.143
PFN1 (UniProt P07737),-0.01,-0.01,0.012,0.02,0.015,0.02,-0.02,0.028,-0.004,-0.005
POLR3E (UniProt Q9NVU0),0.011,0.02,0.003,0.018,-0.004,-0.012,0.035,0.012,0.017,0.048
PPP2R5C isoform 4 (UniProt Q13362),0.029,0.02,-0.001,0.018,-0.002,0.022,-0.02,-0.038,0.017,-0.036
PLIN2 (UniProt Q99541),0.014,-0.01,0.073,0.033,0.003,0.048,0.033,-0.181,0.019,0.007
PFKFB4 (UniProt Q16877),0.021,0.005,0.087,0.015,-0.068,-0.011,0.014,0.007,0.077,0.043
PLA2G4B isoform 6 (UniProt P0C869),0.05,0.069,0.002,0.144,0.018,-0.191,0.034,-0.014,0.101,-0.168
PPP1R8 (UniProt Q12972),0.049,-0.011,-0.032,0.08,-0.007,-0.031,-0.28 (active),0.176,-0.038,0.015
PTS (UniProt Q03393),0.33 (active),0.044,0.051,0.054,0.014,0.02,-0.045,0.01,0.104,0.057
PDAP1 (UniProt Q13442),-0.026,-0.01,-0.064,0.069,0.04,-0.043,-0.267 (active),0.159,-0.002,-0.02
PTPN1 (UniProt P18031),0.04,-0.005,0.042,-0.029,-0.04,0.033,-0.061,-0.03,0.022,0.069
PTGES2 (UniProt Q9H7Z7),0.547 (active),0.06,-0.107,-0.108,0.159,-0.053,-0.003,-0.18,-0.029,0.058
PCBP3 (UniProt P57721),0.021,-0.007,-0.007,-0.003,0.006,-0.011,-0.062,0.032,0.014,-0.047
PDCD6IP isoform 2 (UniProt Q8WUM4),-0.018,-0.005,-0.008,-0.036,-0.022,0.032,0.071,-0.054,0.011,0.003
PRKRA (UniProt O75569),-0.012,0.031,-0.042,-0.082,-0.052,0.041,0,-0.016,0.03,0.009
PPIL2 (UniProt Q13356),0.012,0.015,0.035,-0.013,-0.06,0,-0.023,0.016,-0.032,0.024
PFKFB2 (UniProt O60825),-0.011,0.011,0.008,0.004,-0.025,0.015,-0.021,-0.029,0.012,0.002
PHLDB1 (UniProt Q86UU1),-0.071,0.162,0.01,0.033,-0.044,0.001,0.095,-0.014,0.005,-0.049
PCIF1 (UniProt Q9H4Z3),0.03,-0.012,0.088,0.023,0.005,0.029,-0.223,0.011,-0.001,-0.036
PPP3CA isoform 2 (UniProt Q08209),-0.008,-0.037,0.025,0.046,-0.005,0.032,0.115,-0.182,0,-0.005
PFKP (UniProt Q01813),-0.047,-0.056,0.018,-0.005,0.015,-0.007,0.052,-0.033,0.008,-0.025
PRPF38A (UniProt Q8NAV1),-0.021,-0.011,-0.037,-0.029,-0.031,-0.055,-0.465 (active),0.046,0.004,0.191
PYURF (UniProt Q96I23),-0.048,-0.003,-0.049,0.103,0.059,0.042,-0.03,-0.002,-0.013,-0.034
PICALM (UniProt H0YEH1),0.05,-0.094,-0.018,-0.008,-0.011,-0.014,-0.54 (active),0.248,0.056,0.126
